Compound activity deposited in PubChem BioAssay by National Center for Advancing Translational Sciences (NCATS).
Hits are enriched below; roughly 19% of the tested compounds scored in any of these assays.
TDP1 inh: inhibitors of human tyrosyl-DNA phosphodiesterase TDP1. recombinant TDP1, AlphaScreen DNA substrate cleavage. hit rate 0.28% among 350,000. Q9NUW8. Potency, µM (doses to about 130 µM), inactives show top-dose activity change, negative = inhibition, actives largely listed as inhibitors; also: potency is read from the fitted curve at half-maximal effect; % is scaled to controls: 0 for no effect and ±100 for the full control effect; nearly all actives have a fitted effect of over 40% in size
Target sequence (Q9NUW8 whole entry, looked up): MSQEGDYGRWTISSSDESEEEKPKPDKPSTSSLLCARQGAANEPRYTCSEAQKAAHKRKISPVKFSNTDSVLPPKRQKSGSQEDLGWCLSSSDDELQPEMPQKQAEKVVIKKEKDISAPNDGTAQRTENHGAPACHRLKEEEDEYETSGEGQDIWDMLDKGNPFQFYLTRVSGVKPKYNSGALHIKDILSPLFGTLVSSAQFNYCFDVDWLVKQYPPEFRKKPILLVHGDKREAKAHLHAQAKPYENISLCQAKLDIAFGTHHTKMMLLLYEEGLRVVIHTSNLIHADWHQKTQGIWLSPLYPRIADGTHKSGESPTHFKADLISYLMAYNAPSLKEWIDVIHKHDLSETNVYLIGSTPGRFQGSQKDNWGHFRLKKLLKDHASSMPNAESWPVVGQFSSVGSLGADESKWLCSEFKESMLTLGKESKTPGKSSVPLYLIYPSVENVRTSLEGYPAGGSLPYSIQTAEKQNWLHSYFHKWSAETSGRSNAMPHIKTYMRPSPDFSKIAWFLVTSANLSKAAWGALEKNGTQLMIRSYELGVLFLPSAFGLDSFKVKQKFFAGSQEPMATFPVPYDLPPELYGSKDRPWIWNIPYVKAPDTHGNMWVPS
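Here, a 5' biotin and 3' phosphotyrosine-FITC DNA oligonucleotide reports Tdp1 activity: intact substrate bridges AlphaScreen beads, while cleavage leaves a 3' phosphate and drops signal. All incubations at room temperature.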
HepG2 viability: counter-screen for TGF-b inhibitors: cytotoxicity in HepG2 cells | HepG2 CAGA-GFP viability, ATP luminescence, 18 h | Potency, µM (top dose mostly 46.1 µM), inactives show at the highest dose activity change, negative = cytotoxicity, usual class: cytotoxic | hit rate 0.76% among 410,000; also: potency is read from the fitted curve at half-maximal effect
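CellTiter-Glo luminescence gave cytotoxicity after 18 hours at 37 degrees C. The cells were HepG2 CAGA-GFP in 1% FBS DMEM, stimulated with 500 pg/mL TGF-beta after compound addition. %Activity was normalised to no-cell wells (complete cell-killing) and DMSO (no toxicity), and curves were fitted and classified.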
TGFb inhibitor: inhibitors of TGF-b signaling; HepG2 CAGA-GFP TGF-b/SMAD3 reporter, GFP fluorescence, 18 h; TGF-beta stimulated, 500 pg/mL final; Potency, µM (series often up to 46.1 µM), inactives show at the highest dose activity, negative = inhibition, hits mostly inhibitors; hit rate 1.2% among 410,000; AID 588855; also: potency is read from the fitted curve at half-maximal effect; % is scaled to controls: 0 for no effect and ±100 for the full control effect; nearly all actives have a fitted effect of over 65% in size
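Inhibition was scored as loss of TGF-beta-induced (500 pg/mL final, 18 hours, 37 degrees C) GFP in HEPG2 cells carrying a CAGA-GFP reporter, in DMEM with 1% FBS. Well GFP was summed per cell; Activity was normalised to unstimulated and stimulated DMSO wells, then concentration-response fitting.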
TDP1 cell noCPT: qHTS for Inhibitors of human tyrosyl-DNA phosphodiesterase 1 (TDP1): qHTS in cells in absence of CPT; DT40 Tdp1-/- hTDP1 cells, no CPT, ATP luminescence, 48 h; hit rate 15% among 420,000; Potency, µM (titrated, usually from 46.2 µM), for the others: at the highest dose activity change, negative = growth inhibition, hits mostly inhibitors; also: potency is read from the fitted curve at half-maximal effect; % is scaled to controls: 0 for no effect and ±100 for the full control effect; nearly all actives have a fitted effect of over 55% in size
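DT40 Tdp1-/-;hTDP1 cells, no CPT (DMSO vehicle only), 400 cells/well; compounds pin-transferred; ≥48 hr, 37 °C; CellTiter-Glo 30 min RT dark, luminescence read.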
IL-1B inflam inh: inflammasome signaling inhibition, IL-1 beta readout | AID 743279 | THP-1 LPS/ATP IL-1B secretion, AlphaLISA, 16 h; hits give low values | hit rate 4.7% among 360,000 | activity change, % at 57.5 µM; in the data active = activity change below about -50%; inconclusive = mostly about -30% to -49%; also: % is scaled to controls: 0 for no effect and ±100 for the full control effect
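Secreted IL-1B measured by AlphaLISA bead assay after 16 h compound exposure of THP-1 cells; compounds (final up to 57.5 uM) added 1 h before LPS (250 ng/mL) and ATP (1.25 mM) stimulation; lower signal means less secretion.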
DT40 TDP1 CPT: DT40-hTDP1 cell growth loss with CPT | Potency, µM (highest dose often 46.2 µM), inactives show at the highest dose activity change, negative = growth inhibition, usual class: inhibitors | hit rate 12% among 420,000 | chicken DT40 Tdp1-/-;hTDP1 cells + 20 nM CPT, ATP luminescence, 48 h; also: potency is read from the fitted curve at half-maximal effect; % is scaled to controls: 0 for no effect and ±100 for the full control effect; nearly all actives have a fitted effect of over 55% in size
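Cell growth measured by CellTiter-Glo luminescence after a minimum 48 h, 37 C compound exposure with 20 nM CPT in Tdp1-knockout DT40 cells stably expressing hTDP1, seeded 400/well; qHTS titration format.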
Active calls of the source: *; ? = inconclusive; / = no result given; [ ] = dose if it differs, or a comment. Unless noted, calls follow the shape of the dose curve; as a rule, active = well fitted curve in the direction sought with a large enough effect; inconclusive = small, poorly fitted or top-dose-only effect, or another doubt; inactive = no such curve, though single readings can be large; an effect the other way counts as inactive or inconclusive.

SMILES | TDP1 inh | HepG2 viability | TGFb inhibitor | TDP1 cell noCPT | IL-1B inflam inh | DT40 TDP1 CPT
CN(C)c1ncnc2ccc(-c3ccoc3)cc12 | / | / | / | ? | / | 18µM*
O=C(Cn1c(=O)c2cccn2c2cccnc21)NCc1cccc(F)c1 | -3% | -5% | ? | -29% | / | -25%
COc1ccc(C(C)NC(=O)C2CCN(CCCc3ccccc3)CC2)cc1OC (stereo not drawn) | / | -9% | -10% | -9% | 24 | -12%
Cc1cc(C(=O)Nc2ccccc2-c2nc(CNC(=O)c3cscn3)c(C)o2)c(C)o1 | / | / | / | -19% | / | 0%[9.04 µM]
Cc1ccccc1CSc1nnc(-c2cccs2)n1Cc1ccco1 | 1% | -28% | ? | 23µM* | -29 | ?
CN(C)c1ccc(NS(=O)(=O)c2cc3c4c(c2)CC(=O)N4CCC3)cc1 | 10% | -6% | -6% | ? | 4 | ?
COc1cccc(CNC(=O)CCNS(=O)(=O)c2ccc3c(c2)CC(C)N3C(C)=O)c1 (stereo not drawn) | 0% | 11% | 16% | ? | -23 | ?
CCCCCCCCCCCCCC(=O)N[C@@H](C)[C@H](O)c1ccccc1 | 2% | / | / | -23%[4.12 µM] | / | 0%[4.12 µM]
COc1ccccc1C(C[N+](=O)[O-])c1c[nH]c2ccccc12 (stereo not drawn) | 1% | -4% | ? | ? | -89* | ?
CCCC[C@@H](CN[C@H](C)CNC)NCC1CCC(C(C)(C)C)CC1 (stereo partly drawn) | / | 18µM* | ? | 6.5µM* | -67* | 5.8µM*
CC(=O)N1c2ccc(S(=O)(=O)N3CCC(C(=O)Nc4cccc(C)c4C)CC3)cc2CC1C (stereo not drawn) | 1% | -2% | 13% | -18% | -1 | ?
Cc1ccc(NS(=O)(=O)c2ccc(NC(=O)C3CCCO3)cc2)cc1 (stereo not drawn) | 0% | 17% | 14% | 12µM* | 2 | ?
O=S(=O)(NCCc1nnc2ccc(SCc3cccnc3)nn12)c1ccccc1 | 5% | -3% | 7% | -10% | -7 | -12%
COc1cc(NC(=O)c2ccccn2)cc(OC)c1OC | 8% | 6% | 5% | ? | 3 | 16µM*
Cc1c(Cl)cccc1NC(=O)c1ccc2nc(C(C)C)oc2c1 | 3% | -17% | -2% | 12µM* | / | ?
Clc1cccc(Cl)c1Cn1c(-c2cccnc2Cl)nc2ccccc21 | 4% | -32% | 0% | ? | -6 | ?
O=C(NNC(=S)Nc1ccc(Cl)cc1)c1ccccc1OC(F)F | 5% | -59% | 14µM* | 23µM* | 20 | ?
COC(=O)c1ccc(N2C(=O)CC(SCC(=O)Nc3ccc(OC)cc3)C2=O)cc1 (stereo not drawn) | / | 3% | 7% | 5.2µM* | 5 | 15µM*
CCOc1ccccc1-c1c2cc(O)c(=O)cc-2oc2cc(O)c(O)cc12 | 3% | -3% | 2.8µM* | ? | 35 | 23µM*
Cn1cccc1/C=N/NC(=O)c1cc(-c2cccs2)nc2ccccc12 | 11% | -33% | 0% | 5.8µM* | 21 | 8.2µM*
COc1ccc(NC(=O)CSc2nnc3n2CCCCC3)cc1OC | / | -11% | -4% | 0.21µM* | ? | 2%
Cc1cccc(-n2ncc3c2CCCC3NC(=O)CCc2ccncc2)c1C (stereo not drawn) | 0% | -3% | -26% | 6.5µM* | 0 | 12µM*
